# Source: PubChem BioAssay (NCATS)
# Results filed as inconclusive are left out. Where a call stands in place of a potency, no number is given. Values without a mark were called inactive. Active and inactive are the calls of the source. Calls follow the shape of the full dose curve.
# Molecular target: Nucleoprotein (Lymphocytic choriomeningitis virus (strain Armstrong)) (UniProt P09992)
# Assay: qHTS for Inhibitors of the Functional Ribonucleoprotein Complex (vRNP) of Lymphocytic Choriomeningitis Arenaviruses (LCMV): LCMV Primary Screen - GLuc reporter signal (AID 1347086); also: nearly all actives have a fitted effect of over 70% in size
# Details: LCMV minigenome vRNP cell assay, Gaussia luciferase reporter; series mostly up to 57.5 µM
# Potency is read from the fitted curve at half-maximal effect.
# Nucleoprotein (Lymphocytic choriomeningitis virus (strain Armstrong)), sequence (P09992 whole entry, looked up): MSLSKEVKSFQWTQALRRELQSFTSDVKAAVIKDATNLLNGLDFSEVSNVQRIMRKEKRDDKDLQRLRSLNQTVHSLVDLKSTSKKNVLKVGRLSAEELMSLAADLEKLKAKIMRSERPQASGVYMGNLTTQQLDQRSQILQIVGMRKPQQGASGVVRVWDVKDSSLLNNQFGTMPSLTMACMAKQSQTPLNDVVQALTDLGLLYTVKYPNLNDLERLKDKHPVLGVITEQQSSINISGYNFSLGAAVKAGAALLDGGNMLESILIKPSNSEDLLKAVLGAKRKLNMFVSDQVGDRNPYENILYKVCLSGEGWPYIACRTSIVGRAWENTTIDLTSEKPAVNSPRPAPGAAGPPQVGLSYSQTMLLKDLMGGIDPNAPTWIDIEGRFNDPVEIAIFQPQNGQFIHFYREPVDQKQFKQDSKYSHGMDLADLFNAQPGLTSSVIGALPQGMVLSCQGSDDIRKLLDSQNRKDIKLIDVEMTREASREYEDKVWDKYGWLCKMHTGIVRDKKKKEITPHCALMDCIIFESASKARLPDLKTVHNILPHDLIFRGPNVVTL
SMILES,Potency,"activity change, negative = inhibition"
CC1(C)CCC[C@]2(C)[C@H]3CCO[C@]3(C)CC[C@@H]12,inactive,–
O=C(NCCCCNCCCNC(=O)c1ccccc1)c1ccccc1,inactive,–
CCCCCc1ccco1,inactive,–
COc1cc(C)ccc1C(C)C,inactive,–
CCN1C[C@]2(C)CCC(OC)[C@@]34C5C[C@@H]6CC[C@@](O)(C5C(=O)O6)[C@@H](C(O)C23)[C@@H]14 (stereo not given in full),inactive,–
CC1(C)C[C@H](O)[C@@]23C[C@@H](OC2=O)[C@]2(C)C(=CCC4[C@@]5(C)CC[C@H](O)C(C)(C)C5CC[C@]42C)[C@@H]3C1 (stereo not given in full),inactive,–
COc1ccc(-c2cc(=O)c3c(O)cc(OC4OC(COC5OC(C)C(O)C(O)C5O)C(O)C(O)C4O)cc3o2)cc1O (stereo not given),inactive,–
OCCN1C[C@H](O)[C@@H](O)[C@H](O)[C@@H]1CO,inactive,–
COc1ccc(C(=O)OC2CC[C@@]3(C)C4CCC5[C@]6(O)C[C@H](O)[C@@]7(O)C(CN8CC(C)CCC8[C@@]7(C)O)[C@]6(O)C[C@@]53O[C@]24O)cc1OC (stereo not given in full),inactive,–
C[C@@H]1CC(=O)[C@H]2CC(CO)=CCC[C@@H]2[C@@]1(C)CC/C(=C/CO)CO,inactive,–
CCN(CC)CCNC(=O)c1c(C)[nH]c(C=C2C(=O)Nc3ccc(F)cc32)c1C,44.4 µM (active),–
CCC[C@H]1C[C@H](C(=O)N[C@@H]([C@@H]2O[C@@H](SC)[C@@H](O)[C@@H](O)[C@@H]2O)[C@H](C)Cl)N(C)C1,inactive,–
CC1CCC(C(C)[C@H]2CCC3C4CC(=O)C5C[C@@H](O)CC[C@]5(C)C4CC[C@@]32C)=NC1 (stereo not given in full),inactive,–
C=C(CC1CC(O)[C@]2(C)OC3CC4OC5C[C@]6(C)O[C@]7(C)CCC8OC9C[C@]%10(C)OC%11C(C)=CC(=O)OC%11CC%10OC9C[C@@H](C)C8OC7CC6O[C@]5(C)C/C=C\C4OC3CC2O1)C(=O)O (stereo not given in full),inactive,–
COc1cc2c(cc1O)C(Cc1ccc(O)cc1)NCC2 (stereo not given),inactive,–
CCCCCCCCCCCCCCCC(=O)NCCc1c[nH]c2ccccc12,inactive,–
Cc1c(O[C@@H]2O[C@H](CO)[C@@H](O)[C@H](O)[C@H]2O)c(CO)c(O[C@@H]2O[C@H](CO)[C@@H](O)[C@H](O)[C@H]2O)c2c1O[C@@H](c1ccccc1)C[C@@H]2O,inactive,–
O[C@@H]1COC2[C@@H](O)CO[C@@H]21 (stereo not given in full),inactive,–
CC(C)=CCC/C(C)=C/COC=O,inactive,–
CC1(C)C2CC[C@]3(C)C(CC=C4[C@@H]5C[C@@](C)(CO)[C@@H]6C[C@@]5(CC[C@]43C)C(=O)O6)[C@@]2(C)CC[C@@H]1O (stereo not given in full),inactive,–

SMILES,Potency,"activity change, negative = inhibition"
Cc1ccc(C(C)(C)O)cc1,inactive,–
CC(C)=CCC/C(C)=C/CC/C(C)=C/CCC1(C)CCc2cc(O)ccc2O1 (stereo not given),inactive,–
CC(=Cc1ccccc1)C=C1SC(=S)N(CC(=O)O)C1=O,inactive,–
CC1CCC(C(C)(C)S)C(=O)C1 (stereo not given),inactive,–
CC[C@H]1OC(=O)[C@H](C)[C@@H](O[C@H]2C[C@@](C)(OC)[C@@H](O)[C@H](C)O2)[C@H](C)[C@@H](O[C@@H]2O[C@@H](C)C[C@H](N(C)C)[C@@H]2O)[C@](C)(O)C[C@@H](C)C(=O)[C@H](C)[C@@H](O)[C@]1(C)O,inactive,–
C=CC(=O)Nc1cccc(Nc2nc(NC3CCC(N(C)C)CC3)nc3c2ncn3C(C)C)c1 (stereo not given),0.863 µM (active),–
C/C(=C/CCC(C)(O)C1CC[C@@]2(C)[C@@H]3CC=C4[C@@H](CC[C@H](O[C@H]5O[C@@H](CO)[C@H](O)[C@@H](O)[C@@H]5O)C4(C)C)[C@]3(C)C(=O)C[C@]12C)CO[C@@H]1O[C@H](CO)[C@@H](O)[C@H](O)[C@H]1O (stereo not given in full),inactive,–
CC(C)C(=O)OCCc1ccccc1,inactive,–
COc1ccc2c(c1)OC[C@H]1c3cc4c(cc3O[C@@H]21)OCO4,inactive,–
C[C@@H](O)CCC[C@H](O)/C=C/[C@@H]1[C@@H](C/C=C\CCCC(=O)O)[C@@H](O)C[C@H]1O,–,-26.1% [at 0.757 µM]
COc1ccccc1NC(C)=O,inactive,–
NCCC(=O)c1ccccc1N,inactive,–
C=C1C[C@H](O)[C@@H]2[C@H](OC(=O)[C@H]2C)[C@H]2[C@H](C)[C@@H](O)C[C@@H]12,inactive,–
CC(C)N(CCCNC(=O)Nc1ccc(C(C)(C)C)cc1)C[C@H]1O[C@@H](n2cc(Br)c3c(N)ncnc32)[C@H](O)[C@H]1O,inactive,–
COC(=O)CC(C)CCC=C(C)C (stereo not given),inactive,–
COc1ccc(C(=O)/C=C/c2ccc(O)cc2)c(O)c1CC=C(C)C,inactive,–
C=C1[C@H]2C[C@H]3[C@H]4N5C[C@]6(C)CCC[C@]47[C@H]([C@H]2O)[C@]3(C[C@]5(O)[C@H]67)[C@@H]1O,inactive,–
C=C(C)[C@H]1CC=C(CO)CC1,inactive,–
C/C=C1\CN2[C@H]3C[C@@]45c6ccccc6N(C)[C@H]4[C@@H]2CC1C3[C@H]5O (stereo not given in full),inactive,–
COc1ccc([C@@H]2[C@@H](O)[C@H](O)[C@@H](C)N2C)cc1OC,inactive,–
